Laboratory results: PubChem BioAssay (NCATS)
Records with an inconclusive call do not appear. Active and inactive are the calls of the source. Calls come from the whole dose curve; as a rule, active = well fitted curve in the direction sought with a large enough effect; inconclusive = small, poorly fitted or top-dose-only effect, or another doubt; inactive = no such curve, though single readings can be large; an effect the other way counts as inactive or inconclusive.

Assays:
[1] = OV-KATE Cancer Cell Toxicity qHTS against the NCATS CANVASS Library (AID 1347345); note: potency is the fitted concentration of half-maximal effect
Summary of the method: (§1)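 ATP content after 72 h treatment, detected by CellTiter-Glo luminescence (15min room-temperature development), reflects cell viability. Wells contained 1000 cells and received compounds at 11 concentrations.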

[2] = HPAF-II Cancer Cell Toxicity qHTS against the NCATS CANVASS Library (AID 1347346); note: nearly all actives have a fitted effect of over 55% in size; note: potency is the fitted concentration of half-maximal effect
Summary of the method: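 1000 HPAF-II cells/well; 4 h pre-incubation; 11-pnt compound titration; 72 h, 37 degrees C/5% CO2; CellTiter-Glo, 15 min RT; luminescence read.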

[3] = OV-SAHO Cancer Cell Toxicity qHTS against the NCATS CANVASS Library (AID 1347348); note: nearly all actives have a fitted effect of over 55% in size; note: potency is the fitted concentration of half-maximal effect
Summary of the method: as §1

[4] = COV-362 Cancer Cell Toxicity qHTS against the NCATS CANVASS Library (AID 1347352); note: potency is the fitted concentration of half-maximal effect
Summary of the method: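 1000 cells/well, 4 h pre-incubation 37 °C/5% CO2; 11-pnt titration; 72 h; CellTiter-Glo 15 min RT, luminescence.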

[5] = HPAF-II 24hr Apoptosis Induction qHTS against the NCATS CANVASS Library (AID 1347356)
Summary of the method: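 500 HPAF-II cells/well; compounds in 11-pnt qHTS; 24 h, 37 C/5% CO2; Caspase-Glo 3/7 added, 15 min RT dark; luminescence read. Doxorubicin control.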

[6] = HEK293 18hr Apoptosis Induction qHTS against the NCATS CANVASS Library (AID 1347357); note: potency is the fitted concentration of half-maximal effect
Summary of the method: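 HEK293 cells (500/well, DMEM + 10% FBS) treated with an 11-point series for 18 h at 37 degrees C. Caspase-3/7 activity read by Caspase-Glo luminescence after 15 min at room temperature.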

[7] = HPAF-II 12hr Apoptosis Induction qHTS against the NCATS CANVASS Library (AID 1347358)
Summary of the method: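 Caspase-Glo 3/7 luminescence (DEVD substrate) reports caspase activity in HPAF-II cells after 12 h compound treatment at 37 degrees C. Compounds were tested in an 11-point series. Doxorubicin served as control.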

[8] = HEK293 24hr Apoptosis Induction qHTS against the NCATS CANVASS Library (AID 1347359); note: potency is the fitted concentration of half-maximal effect
Summary of the method: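 HEK293 cells (500/well, DMEM + 10% FBS) were exposed to compounds in an 11-point series for 24 hours at 37 degrees C, then caspase-3/7 activity was read by Caspase-Glo DEVD luciferase luminescence after 15 min.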

[9] = HPAF-II 18hr Apoptosis Induction qHTS against the NCATS CANVASS Library (AID 1347360)
Summary of the method: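 HPAF-II cells at 500/well were exposed for 18 h at 37 C to an 11-point compound series. Caspase-3/7 activity was read by Caspase-Glo luminescence after 15 min at RT.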

[10] = target: Luciferin 4-monooxygenase (Photinus pyralis) (UniProt P08659); assay: Firefly luciferase counterscreen qHTS: Assay Interference Panel against the NCATS CANVASS Library (AID 1347363); note: series mostly up to about 57 µM
Sequence of Luciferin 4-monooxygenase (Photinus pyralis) (P08659 whole entry, looked up): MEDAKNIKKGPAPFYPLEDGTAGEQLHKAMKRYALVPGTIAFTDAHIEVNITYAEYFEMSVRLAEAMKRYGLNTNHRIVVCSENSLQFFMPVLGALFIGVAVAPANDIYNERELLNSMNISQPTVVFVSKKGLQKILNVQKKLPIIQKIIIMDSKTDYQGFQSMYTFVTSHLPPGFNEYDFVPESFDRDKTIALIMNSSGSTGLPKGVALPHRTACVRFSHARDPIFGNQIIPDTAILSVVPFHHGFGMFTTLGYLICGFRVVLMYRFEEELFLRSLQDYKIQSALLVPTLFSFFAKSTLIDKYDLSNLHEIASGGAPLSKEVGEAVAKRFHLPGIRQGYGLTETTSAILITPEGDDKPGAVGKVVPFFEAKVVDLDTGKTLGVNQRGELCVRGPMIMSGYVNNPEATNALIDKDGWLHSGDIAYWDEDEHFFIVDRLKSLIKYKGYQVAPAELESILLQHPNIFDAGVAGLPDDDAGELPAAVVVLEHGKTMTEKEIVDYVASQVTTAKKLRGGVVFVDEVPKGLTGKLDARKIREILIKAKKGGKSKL
Summary of the method: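 Purified P. pyralis luciferase was added to compounds (11-point series) preincubated 15 min at room temperature with substrate containing 0.013 mM D-luciferin and 0.013 mM ATP; luminescence was read after 5 min.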

[11] = KB-3-1 Cancer Cell Toxicity qHTS against the NCATS CANVASS Library (AID 1347366); note: nearly all actives have a fitted effect of over 75% in size; note: potency is the fitted concentration of half-maximal effect
Summary of the method: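 KB-3-1 cells (500/well) in DMEM with 10% FBS were exposed to compounds for 72 h at 37C. Viability was read by CellTiter-Glo luminescence.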

[12] = MCF7 Cancer Cell Toxicity qHTS against the NCATS CANVASS Library (AID 1347369); note: potency is the fitted concentration of half-maximal effect
Summary of the method: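 MCF7 cells (500/well) were exposed 72 h at 37 °C to compounds in an 11-point series. Viability was read as ATP content by CellTiterGlo luminescence.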

[13] = qHTS for ATAD5 Antagonist screened against the NCATS CANVASS Library (AID 1347370); note: nearly all actives have a fitted effect of over 65% in size; note: potency is the fitted concentration of half-maximal effect
Summary of the method: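 HEK293T-ATAD5 luc reporter, 2000 cells/well; 5hr attach; cpd + 10 uM 5-FUrd; 16hr 37C, 5% CO2. Readouts: CellTiter-Fluor fluorescence (1hr), then Amplite luciferase luminescence (30min RT).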

[14] = J3T Cancer Cell Toxicity qHTS against the NCATS CANVASS Library (AID 1347371); note: potency is the fitted concentration of half-maximal effect
Summary of the method: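 Dog glioma J3T, 500 cells/well; cpd 11-pt qHTS; 72 hr, 37C/5% CO2; CellTiterGlo ATP luminescence readout.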

[15] = target: Nuclear receptor subfamily 1 group I member 3 (Homo sapiens) (UniProt Q14994); assay: qHTS for Constitutive Androstane Receptor (CAR) Agonist screened against the NCATS CANVASS Library (AID 1347373);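 note: every well also contained 1.5 µM PK11195 alongside the test compound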
Sequence of Nuclear receptor subfamily 1 group I member 3 (Homo sapiens) (Q14994 whole entry, looked up): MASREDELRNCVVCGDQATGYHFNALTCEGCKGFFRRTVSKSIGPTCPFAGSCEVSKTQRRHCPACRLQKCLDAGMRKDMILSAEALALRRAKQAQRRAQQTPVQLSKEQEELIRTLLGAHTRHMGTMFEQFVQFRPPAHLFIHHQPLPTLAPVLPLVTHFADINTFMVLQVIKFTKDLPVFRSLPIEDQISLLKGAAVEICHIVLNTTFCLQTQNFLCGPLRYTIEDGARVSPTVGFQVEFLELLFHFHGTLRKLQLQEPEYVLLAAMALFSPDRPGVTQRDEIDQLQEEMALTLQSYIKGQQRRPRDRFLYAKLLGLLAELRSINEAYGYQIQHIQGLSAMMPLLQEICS
Summary of the method: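 Luciferase read-out (ONE-Glo, 30 min RT) of CYP2B6-2.2kb promoter activity in double-stable HepG2-hCAR cells after 24hr compound exposure with 1.5uM PK11195 present; viability measured first by CellTiter-Fluor.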

[16] = 10-beta competent E. coli microbial cell viability qHTS against the NCATS CANVASS Library (AID 1347376); note: series mostly up to about 46 µM
Summary of the method: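 Luminescence from BacTiter-Glo ATP detection served as the viability read-out; bacteria (0.2 OD) had been incubated overnight at 37C with pin-transferred compounds at 11 concentrations.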

[17] = qHTS for Inflammasome Signaling Inhibitors: IL-1-beta AlphaLISA screen against the NCATS CANVASS Library (AID 1347379);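 note: human THP-1 cells primed with LPS then triggered with ATP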;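 for Potency: secreted IL-1B measured as AlphaLISA emission at 615 nm; potency is the fitted concentration of half-maximal effect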
Summary of the method: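 THP-1, 1 hr compound pre-incubation, then LPS 250 ng/mL + ATP 1.25 mM (final); 16 hr total with compound; IL-1B AlphaLISA, ex 680/em 615 nm; 11-point qHTS, up to 57.5 uM final.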

[18] = Inflammasome Signaling qHTS Counterscreen: IL-1-beta AlphaLISA counterscreen against the NCATS CANVASS Library (AID 1347381);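 note: cell-free check with purified IL-1β in medium and no THP-1 cells; series mostly up to about 57 µM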
Summary of the method: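 Here, no cellular stimulation occurs; compounds in an 11-point series meet 4 pg purified IL-1-beta directly. Bead-based AlphaLISA detection follows (1 h acceptor/antibody, then 30 min donor, dark, room temperature), with excitation at 680 nm.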

[19] = Cytotoxicity qHTS for assessment of Hepg2 cells membrane integrity screened against the NCATS CANVASS Library (AID 1347387)
Summary of the method: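 LDH release read by fluorescence (560 nm ex/590 nm em) after CytoTox-ONE addition and 10 min RT; signal tracks lysed cells. HepG2, 2000 cells/well, plated overnight; compound 5 hr, 37C, 5% CO2, final 0.59 nM - 46 uM, 11 points.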

[20] = Viability qHTS for inhibitors of the SERCaMP assay screened against the NCATS CANVASS Library (AID 1347400); note: nearly all actives have a fitted effect of over 70% in size; note: potency is the fitted concentration of half-maximal effect
Summary of the method: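 CellTiter-Glo luminescence readout after 48 h compound exposure (11-pnt qHTS series) of SH-SY5Y-GLuc SERCaMP MJH297 cells seeded at 1000 cells/well; bortezomib positive control.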

Measured: Potency

O=Cc1ccc2n1C[C@@]1(C[C@H](O)[C@@H](CO)O1)OC2
inactive: all assays above

O=C(O)[C@@]12COC3(O)C1CCN1CC[C@H]3[C@@H]1c1c2[nH]c2ccccc12
inactive: all assays above

O=C(O)Cc1c[nH]c2ccccc12
inactive: all assays above

COc1cc(/C=C/C(=O)O)ccc1O
inactive: all assays above

C=C1C[C@@]23C=CC(=O)[C@@](C)(CCC(=O)Nc4c(O)ccc(C(=O)O)c4O)C2C[C@@H]1CC3 (stereo partly drawn)
inactive: all assays above

O=C1c2c(O)cc(O)cc2O[C@@H](c2ccc(O)cc2)[C@@H]1c1c(O)cc(O)c2c(=O)cc(-c3ccc(O)c(O)c3)oc12
not listed: [16]
inactive: all other assays above

OCc1ccc2ocnc2c1
inactive: all assays above

CC(=O)O[C@@H]1C=C2C(=O)OC[C@]2(O)[C@@]2(C)CCCC(C)(C)[C@H]12
active: [1] 5.94 µM | [2] 13.3 µM | [3] 5.94 µM | [4] 8.38 µM | [6] 26.4 µM | [17] 10.9 µM | [20] 12 µM
inactive: [10] | [15] | [16] | [18]

C=C[C@]1(C)CC[C@@H]([C@H](C)C(=O)OCC)O1
not listed: [10]
inactive: all other assays above

Oc1ccc(C2c3c(O)cc(O)cc3[C@@H]3C(c4ccc(O)cc4)c4c(O)cc(O)cc4[C@H]23)cc1 (stereo partly drawn)
inactive: all assays above

C=C(C)C(=O)O[C@H]1C[C@H](C)[C@@H](OC(C)=O)CC[C@@]2(C)O[C@@H]2[C@H]2OC(=O)C(COC(C)=O)=C12
inactive: [4] | [10] | [15] | [16] | [18] | [19]
active: [1] 4.2 µM | [2] 11.9 µM | [3] 2.36 µM | [6] 9.35 µM | [12] 23.4 µM | [13] 16.6 µM | [14] 6.62 µM | [17] 9.68 µM | [20] 9.57 µM

CC1C(=O)C23CCC1C[C@@]21O[C@H]2C(C)(C)C=CC(=O)[C@@]23COC1=O (stereo partly drawn)
inactive: all assays above

CC1(C)C=Cc2c(ccc3c2OC[C@@H](c2ccc(O)cc2O)C3)O1
not listed: [10] | [15]
inactive: all other assays above

CO[C@H]1/C=C/CC[C@@H](S[C@@H]2O[C@H](CO)[C@@H](O)[C@H](O)[C@H]2O)CC(=O)O[C@@H](/C(C)=C/[C@H](C)C(=O)CCCC2CC(=O)NC(=O)C2)[C@@H](C)[C@@H]1O
active: [1] 3.75 µM | [2] 8.41 µM | [3] 3.75 µM | [11] 20.9 µM | [13] 4.17 µM | [17] 30.6 µM | [20] 12 µM
not listed: [4] | [12] | [14] | [15]
inactive: all other assays above

C[C@@]12CCC[C@@](C)(C(=O)O)[C@H]1CC[C@]13C[C@H]4C[C@H](O[C@@]4(C)C1)[C@H]32
inactive: all assays above

C=C1C[C@@]23C=CC(=O)[C@@](C)(CCC(=O)Nc4c(O)ccc(C(=O)O)c4O)C2C[C@@H]1CC3O (stereo partly drawn)
inactive: all assays above

CO[C@@H]1[C@H](O)[C@@H](C)O[C@@H](OC[C@H]2/C=C/C=C/C(=O)C(C)C[C@H](C)C(O[C@@H]3O[C@H](C)CC4(OC(=O)O[C@@H]4C)C3O)[C@@H](C)/C=C/C(=O)OC2C)[C@@H]1OC (stereo partly drawn)
not listed: [13]
inactive: all other assays above

CC1(C)[C@H](Br)CC[C@]23C[C@]4(C)C(=O)CC12C[C@H]34
not listed: [15]
inactive: all other assays above

C=C(NC(=O)c1csc(-c2nc3c(cc2O)-c2nc(cs2)C(=O)NC(C(C)O)C(=O)N/C(=C(\C)O)c2nc(cs2)C(=O)NC2c4nc(cs4)C(=O)NC(COC(=O)c4c5c6c(cccc6n4O)COC(=O)[C@@H](OC4C[C@](C)(O)[C@H](N(C)C)[C@H](C)O4)C2OC5)c2nc-3cs2)n1)C(N)=O (stereo partly drawn)
inactive: all assays above

CC(=O)NC[C@@H]1O[C@H](CC/C=C(C)/C(C)=C/C=O)[C@H](C)C[C@H]1O
not listed: [20]
inactive: all other assays above

CC(C)=CCC[C@@H](C)[C@@H]1CC[C@@]2(C)C[C@H]3C(C)=CC(=O)[C@@H]3/C(C=O)=C\C[C@H]12
inactive: [10] | [15] | [16] | [18] | [19]
active: [1] 9.41 µM | [2] 5.95 µM | [3] 10.6 µM | [4] 11.8 µM | [8] 26.4 µM | [11] 10.5 µM | [17] 17.2 µM | [20] 42.8 µM

C=CC(=C)CC[C@]1(C)[C@H]2C[C@H](OC(=O)C(C)CC)C=C3[C@H](OC(C)=O)O[C@H](OC(C)=O)[C@@]32[C@H](OC)C[C@@H]1C (stereo partly drawn)
inactive: [10] | [15] | [16] | [18]
active: [1] 2.17 µM | [2] 3.43 µM | [3] 2.73 µM | [4] 4.33 µM | [6] 13.6 µM | [8] 9.59 µM | [11] 6.79 µM | [12] 12.1 µM | [13] 10.8 µM | [14] 4.81 µM | [17] 7.03 µM | [20] 2.21 µM

CN1CC[C@]2(c3cccc4c3N[C@@H]3N(C)CC[C@]43[C@@]34CCN(C)[C@@H]3Nc3ccccc34)c3ccccc3N[C@H]12
active: [1] 14.9 µM | [2] 18.8 µM | [3] 18.8 µM | [4] 13.3 µM | [11] 16.6 µM | [12] 9.31 µM | [14] 7.43 µM | [17] 24.3 µM | [20] 15.2 µM
not listed: [6]
inactive: all other assays above
